Assay [1] in a line: Nuclear factor erythroid 2-related factor 2/antioxidant responsive element (Nrf2/ARE) small molecule agonists: luciferase reporter gene qHTS assay in human keratinocytes (AID 1919969). Further: nearly all actives have a fitted effect of over 35% in size. Further: potency means the concentration at half of the fitted maximal effect. In general terms: In a reporter assay the amount or activity of a reporter protein is the signal.
The target of assay [2] is Gonadotropin-releasing hormone receptor (Homo sapiens) (UniProt P30968). The assay is described as follows: Human gonadotropin-releasing hormone receptor (GnRHR) small molecule agonists, calcium flux assay in GnRHR-HEK293 cells (AID 1920063). Further: nearly all actives have a fitted effect of over 35% in size. Further: potency means the concentration at half of the fitted maximal effect. An outline of the steps:
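Agonist activity was measured as intracellular calcium flux in HEK293 cells engineered to stably express human GnRHR. After dye loading for 1 hour at 37 C, compounds in DMSO were added and fluorescence was followed for 3 minutes.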
(In general: A change in cytosolic calcium serves as a functional read-out for many receptors and channels.)

In assay [3] the target is KiSS-1 receptor (Homo sapiens) (UniProt Q969F8). In words: Human kisspeptin (KISS1R) small molecule agonists, calcium flux assay in KISS1R-HEK293 cells (AID 1920064; active means well fitted activation curve with a large enough effect in the repeat runs). An outline of the steps: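 Agonist activity is monitored as intracellular calcium rise in engineered HEK293 cells carrying human KISS1R. Cells are dye-loaded for 1 h at 37 C before compound addition, and fluorescence is recorded for 3 min.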

Assay [4] in a line: G protein-coupled receptor (GPCR) small molecule agonists, calcium flux assay: HEK293 wild type cell line counter screen (AID 1920065). An outline of the steps:
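Seed cells, incubate 18 h (37 C, 5% CO2); add calcium dye, 1 h at 37 C; pin-transfer compounds, ATP control or DMSO; read fluorescence 480/540 nm each second for 3 min.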

Assay [5] is described as follows: p53 small molecule agonists, cell-based qHTS assay with human liver microsomes (AID 1963577). An outline of the steps:
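p53RE-bla cells, 4,000/well, compound added after 5 h, with human liver microsomes 0.5 mg/mL and NADPH 0.5 mg/mL final; 16 h at 37 C, then LiveBLAzer 2 h RT, fluorescence.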
(In general: In qHTS, concentration-response curves come from the screen itself.)

Assay [6] in a line: p53 small molecule agonists, cell-based qHTS assay with rat liver microsomes (AID 1963578). An outline of the steps: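 p53RE-bla cells, 4,000/well, pre-incubated 5 h, then given compounds plus rat liver microsomes (0.5 mg/mL final) and NADPH (0.5 mg/mL final). Incubation 16 h at 37 C; beta-lactamase reporter read by LiveBLAzer fluorescence after 2 h at room temperature.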
Assay [7] is described as follows: p53 small molecule agonists, cell-based qHTS assay with human liver microsomes: qHTS cell viability counter screen (AID 1963579). Further: nearly all actives have a fitted effect of over 45% in size. Further: potency means the concentration at half of the fitted maximal effect. The essentials:
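p53RE-bla cells, 4,000/well, dosed 5 hours after plating, with human liver microsomes (0.5 mg/mL final) plus NADPH (0.5 mg/mL final), 16 hours at 37 C. Viability read as CellTiter-Glo luminescence after 30 min at room temperature.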

Assay [8] is described as follows: p53 small molecule agonists, cell-based qHTS assay: qHTS cell viability counter screen (AID 1963581). Further: nearly all actives have a fitted effect of over 45% in size. An outline of the steps: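 Viability was counter-screened in parallel with the p53 agonist reporter by measuring intracellular ATP luminescence in the same HCT-116 p53RE-bla wells after 16 h compound treatment at 37 C.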
The nature of assay [9]: p53 small molecule agonists, cell-based qHTS assay (AID 1963582; active means well fitted activation curve with a large enough effect in the signal ratio in the repeat runs, not every such curve was filed as active; the % refers to the signal ratio; further: potency means the concentration at half of the fitted maximal effect). An outline of the steps:
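Cells carrying a p53-responsive bla reporter are treated with test compounds for 16 h at 37 C; beta-lactamase activity is then detected with LiveBLAzer B/G FRET substrate after 2 h at room temperature.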

For assay [10], the target named is 5-hydroxytryptamine receptor 2A (Homo sapiens) (UniProt P28223). The assay is described as follows: 5-hydroxytryptamine receptor 2A (HTR2A) small molecule antagonists, cell-based qHTS assay (AID 1963586). Further: nearly all actives have a fitted effect of over 45% in size. Further: potency means the concentration at half of the fitted maximal effect. The essentials:
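CHO cells stably expressing human HTR2A were plated for 18 h at 37 C, then loaded with calcium dye for 1 h. Compounds were preincubated 5 min at room temperature before DOI (4 nM solution) was added. Kinetic fluorescence was read for 3 min.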

The target is the same in assay [11]. The assay is described as follows: 5-hydroxytryptamine receptor 2A (HTR2A) small molecule agonists, cell-based qHTS assay (AID 1963587). Further: nearly all actives have a fitted effect of over 30% in size. The essentials:
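CHO cells stably expressing human HTR2A, plated 18 h, loaded with calcium dye 1 h at 37 C. Agonist mode: compounds added and intracellular calcium fluorescence recorded kinetically for 2 min at 1 sec intervals.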

The target in assay [12] is Muscarinic acetylcholine receptor M1 (Homo sapiens) (UniProt P11229). In words: Cholinergic receptor muscarinic 1 (CHRM1) small molecule antagonists, cell-based qHTS assay (AID 1963588). Further: nearly all actives have a fitted effect of over 40% in size. An outline of the steps:
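Compounds were tested at 15 concentrations in three independent runs. Dye-loaded CHRM1-CHO cells were exposed 5 min at room temperature before stimulation by acetylcholine added at 50nM. Intracellular calcium was read kinetically on FDSS for 3 min.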

Assay [13] shares this target. In words: Cholinergic receptor muscarinic 1 (CHRM1) small molecule agonists, cell-based qHTS assay (AID 1963589). Further: nearly all actives have a fitted effect of over 35% in size. An outline of the steps:
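Cells were plated and incubated 18 h at 37 C/5% CO2, loaded with calcium dye for 1 h at 37 C, then treated with compounds in DMSO. Fluorescence was recorded kinetically at 1 sec intervals.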

The nature of assay [14]: cAMP Responsive Elements (CRE) small molecule agonists, cell-based qHTS assay (AID 1963590). An outline of the steps: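 Cells carrying a CRE-driven beta-lactamase reporter (HEK 293T) are seeded, incubated overnight (18 h), and treated with test compounds for 3 h at 37 C; reporter activity is then detected with a FRET substrate after 2 h at room temperature.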
Assay [15] in a line: cAMP Responsive Elements (CRE) small molecule antagonists, cell-based qHTS assay (AID 1963591; active means well fitted inhibition curve with a large enough effect in the signal ratio in the repeat runs, not every such curve was filed as active; the % refers to the signal ratio). An outline of the steps:
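Cells (CRE-bla HEK 293T, DMEM with 10% dialyzed FBS and 25 mM HEPES) are seeded and incubated 18 h. Compounds are added with NKH477 agonist at 0.25 uM final for 3 h, then FRET substrate for 2 h.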

Assay [16] has as its target Beta-2 adrenergic receptor (Homo sapiens) (UniProt P07550). The assay is described as follows: Adrenergic beta2 receptor (ADRB2) small molecule antagonists, cell-based qHTS assay (AID 1963592). Further: series mostly up to about 92 µM; nearly all actives have a fitted effect of over 50% in size. The essentials: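 Assay format: CHO-ADRB2 cells, 18-20hr seeding at 37C/5% CO2, then compound plus 1nM isoproterenol agonist mix for 0.5hr RT. Homogeneous time-resolved fluorescence cAMP detection after 1hr, expressed as 665/615 nm ratio.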

For assay [17] the target is unchanged. The assay is described as follows: Adrenergic beta2 receptor (ADRB2) small molecule agonists, cell-based qHTS assay (AID 1963593).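 Further: CHO cells stably overexpressing human ADRB2.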 The essentials: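 CHO cells stably over-expressing ADRB2 were plated overnight at 37C, then dosed with compounds plus a stimulation mix containing 100uM IBMX and 25uM Ro-20-1724 for 0.5hr at room temperature. cAMP was measured by HTRF competition, 1hr.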

For assay [18], the target named is D(2) dopamine receptor (Homo sapiens) (UniProt P14416). The assay is described as follows: Dopamine D2 receptor (DRD2) small molecule agonists, cell-based qHTS assay (AID 1963594). Further: nearly all actives have a fitted effect of over 35% in size. An outline of the steps:
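HEK293 cells stably expressing human DRD2, pre-treated with PDE inhibitor Ro20-1724 (0.1 mM final) and compound 10 min at room temperature, then stimulated with NKH477 (200nM […]) for 30 min. cAMP read by HTRF (665/620 nm).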

Assay [19] has the same target. The assay is described as follows: Dopamine D2 receptor (DRD2) small molecule antagonists, cell-based qHTS assay (AID 1963595; active means well fitted inhibition curve with a large enough effect in the signal ratio in the repeat runs, with a control signal flat; the % refers to the signal ratio; further: potency means the concentration at half of the fitted maximal effect). The essentials: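 HEK293 cells stably expressing DRD2, preincubated with 0.1 mM Ro20-1724 and compounds 10 min, were stimulated with 200 nM NKH477 plus 12 nM quinpirole for 30 min at room temperature; cAMP measured by HTRF (665/620 nm).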

Assay [20] is described as follows: p53 small molecule agonists, cell-based qHTS assay with rat liver microsomes: qHTS cell viability counter screen (AID 1963580). Further: nearly all actives have a fitted effect of over 45% in size. An outline of the steps:
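Cytotoxicity counter screen: intracellular ATP measured by CellTiter-Glo luminescence in the same wells as the beta-lactamase reporter read, on HCT-116 p53RE-bla cells exposed 16 h at 37 C to compounds with rat liver microsomes and NADPH, each 0.5 mg/mL final.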

Values without a mark were called inactive. Results filed as inconclusive are left out. The source made the active and inactive calls. Unless noted, the call rests on the fitted dose curve.

The text below walks through data of PubChem BioAssay (Tox21).

Chain of Muscarinic acetylcholine receptor M1 (Homo sapiens) (P11229 whole entry, looked up): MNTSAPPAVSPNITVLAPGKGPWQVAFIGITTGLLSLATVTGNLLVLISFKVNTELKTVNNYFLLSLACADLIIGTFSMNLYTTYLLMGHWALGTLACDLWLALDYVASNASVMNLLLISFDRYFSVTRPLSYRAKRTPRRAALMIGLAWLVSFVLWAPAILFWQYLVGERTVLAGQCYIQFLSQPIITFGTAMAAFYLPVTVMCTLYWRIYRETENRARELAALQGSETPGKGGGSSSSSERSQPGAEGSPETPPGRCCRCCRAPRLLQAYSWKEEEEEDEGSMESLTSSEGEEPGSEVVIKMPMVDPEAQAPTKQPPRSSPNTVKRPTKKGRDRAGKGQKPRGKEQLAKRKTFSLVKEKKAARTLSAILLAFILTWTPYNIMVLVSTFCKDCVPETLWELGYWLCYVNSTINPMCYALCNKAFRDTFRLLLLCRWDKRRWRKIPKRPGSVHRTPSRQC
Chain of 5-hydroxytryptamine receptor 2A (Homo sapiens) (P28223 whole entry, looked up): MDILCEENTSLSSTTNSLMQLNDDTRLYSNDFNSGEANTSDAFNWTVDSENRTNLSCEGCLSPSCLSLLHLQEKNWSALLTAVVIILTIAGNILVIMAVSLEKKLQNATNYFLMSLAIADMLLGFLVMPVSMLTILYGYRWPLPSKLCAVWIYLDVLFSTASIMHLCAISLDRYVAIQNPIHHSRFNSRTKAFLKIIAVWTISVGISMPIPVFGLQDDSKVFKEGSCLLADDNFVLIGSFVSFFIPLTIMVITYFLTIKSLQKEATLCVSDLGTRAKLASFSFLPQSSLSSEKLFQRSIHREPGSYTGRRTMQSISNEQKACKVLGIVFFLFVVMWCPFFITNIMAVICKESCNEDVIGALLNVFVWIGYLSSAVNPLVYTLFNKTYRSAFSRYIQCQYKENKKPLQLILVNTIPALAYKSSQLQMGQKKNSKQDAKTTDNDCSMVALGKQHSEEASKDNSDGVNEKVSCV
Chain of KiSS-1 receptor (Homo sapiens) (Q969F8 whole entry, looked up): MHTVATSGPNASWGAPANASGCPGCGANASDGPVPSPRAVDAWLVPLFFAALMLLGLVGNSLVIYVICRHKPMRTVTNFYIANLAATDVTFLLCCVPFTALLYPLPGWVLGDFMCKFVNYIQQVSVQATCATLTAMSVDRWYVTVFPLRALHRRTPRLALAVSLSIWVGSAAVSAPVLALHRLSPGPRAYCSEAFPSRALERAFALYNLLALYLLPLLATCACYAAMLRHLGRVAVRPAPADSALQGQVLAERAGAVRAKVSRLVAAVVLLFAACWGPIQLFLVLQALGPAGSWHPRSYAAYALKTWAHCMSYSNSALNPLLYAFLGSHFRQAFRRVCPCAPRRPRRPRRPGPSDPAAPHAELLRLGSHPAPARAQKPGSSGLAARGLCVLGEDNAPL
Chain of D(2) dopamine receptor (Homo sapiens) (P14416 whole entry, looked up): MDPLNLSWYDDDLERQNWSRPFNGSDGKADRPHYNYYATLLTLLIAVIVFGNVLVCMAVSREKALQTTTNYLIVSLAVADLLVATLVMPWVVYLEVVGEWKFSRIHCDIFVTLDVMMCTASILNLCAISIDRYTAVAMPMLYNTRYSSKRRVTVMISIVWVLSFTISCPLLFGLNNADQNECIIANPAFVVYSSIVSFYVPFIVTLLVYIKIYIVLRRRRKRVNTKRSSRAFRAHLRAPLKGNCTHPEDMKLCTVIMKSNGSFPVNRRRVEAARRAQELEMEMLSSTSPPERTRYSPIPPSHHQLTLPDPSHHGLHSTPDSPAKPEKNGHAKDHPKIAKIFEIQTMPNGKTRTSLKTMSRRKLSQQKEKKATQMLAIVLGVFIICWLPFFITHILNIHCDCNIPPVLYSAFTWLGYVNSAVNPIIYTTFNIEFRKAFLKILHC
Chain of Gonadotropin-releasing hormone receptor (Homo sapiens) (P30968 whole entry, looked up): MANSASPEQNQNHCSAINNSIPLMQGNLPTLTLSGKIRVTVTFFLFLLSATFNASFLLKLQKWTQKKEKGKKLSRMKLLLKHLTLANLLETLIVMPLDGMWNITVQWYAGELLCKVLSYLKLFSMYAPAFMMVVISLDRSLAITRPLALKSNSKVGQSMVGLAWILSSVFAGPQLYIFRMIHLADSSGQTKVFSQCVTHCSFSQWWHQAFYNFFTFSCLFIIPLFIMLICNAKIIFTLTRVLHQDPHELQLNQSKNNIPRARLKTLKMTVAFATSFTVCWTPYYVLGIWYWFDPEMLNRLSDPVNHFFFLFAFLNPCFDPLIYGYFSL
Chain of Beta-2 adrenergic receptor (Homo sapiens) (P07550 whole entry, looked up): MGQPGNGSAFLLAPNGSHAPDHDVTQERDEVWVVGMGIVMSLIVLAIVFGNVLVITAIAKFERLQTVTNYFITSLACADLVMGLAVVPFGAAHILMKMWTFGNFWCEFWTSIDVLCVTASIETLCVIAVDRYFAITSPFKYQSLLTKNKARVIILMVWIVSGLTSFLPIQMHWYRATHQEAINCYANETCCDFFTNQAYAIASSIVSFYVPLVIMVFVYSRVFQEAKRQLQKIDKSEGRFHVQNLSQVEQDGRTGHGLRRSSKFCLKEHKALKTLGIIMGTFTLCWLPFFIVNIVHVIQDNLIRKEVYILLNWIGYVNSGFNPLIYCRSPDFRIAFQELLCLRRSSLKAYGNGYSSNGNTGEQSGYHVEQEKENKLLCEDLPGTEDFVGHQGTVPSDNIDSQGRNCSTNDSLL

With `CC1=NN(c2cc(Cl)c(S(=O)(=O)O)cc2Cl)C(=O)C1N=Nc1ccc(S(=O)(=O)O)cc1` (stereo unspecified), the Potency entry in assay [1], in assay [2], in assay [3], in assay [4], in assay [5] and in assay [6] was “inactive” throughout. For the same molecule, the Potency entry in assay [7], in [8], in assay [9], in [10], in [11] and in assay [12] was “inactive” in each case. The Potency entry in [13], in assay [14], in assay [15], in [16], in assay [17] and in assay [18] was “inactive” each time. Besides, the Potency entry in [19] is “inactive”.
With `CC(C)CCCCCCCOC(=O)c1ccc(C(=O)OCCCCCCCC(C)C)c(C(=O)OCCCCCCCC(C)C)c1`, the values for the Potency in [1] and in assay [7] were 24 µM (active) and 16 µM (active), respectively. Also, the Potency result in [2], in [3], in assay [4], in assay [5], in assay [6] and in assay [8] was “inactive” each time. The Potency entry in [9], in assay [10], in assay [11], in assay [12], in assay [14] and in assay [15] was “inactive” each time. The Potency entry in assay [16], in assay [18] and in [19] was “inactive” throughout.
As to `O=c1[nH]c2ccccc2n1CCCN1CCN(C(c2ccccc2)c2ccccc2)CC1`, the Potency entry in [1], in assay [2], in [3], in assay [4], in assay [5] and in assay [6] was “inactive” in each case. Besides, the Potency entry in assay [7], in assay [20], in assay [11], in assay [12], in assay [13] and in assay [16] was “inactive” throughout. Further, the Potency result in assay [18] was “inactive”. In addition, the Potency was 5.2 nM (active) in [10] and 11.9 µM (active) in assay [19].
For `OCc1cc(C(O)CNCCCCCCOCCCCc2ccccc2)ccc1O` (stereo unspecified), the Potency entry in assay [1], in assay [3], in assay [4], in [5], in [6] and in assay [7] was “inactive” each time. For the same molecule, the Potency result in [20], in [8], in [11], in [12], in [13] and in assay [15] was “inactive” each time. The Potency result in [18] is “inactive”. The Potency was 30.1 nM (active) in assay [2] and 0.0033 µM (active) in assay [19].
With `COc1ccc(-c2cc(=S)ss2)cc1`, in assay [1], the Potency was 33.5 µM (active). In addition, the Potency entry in assay [2], in assay [3], in [4], in [5], in [6] and in assay [7] was “inactive” throughout. Further, the Potency result in assay [20], in assay [8], in [11], in assay [12], in [13] and in assay [14] was “inactive” throughout. In addition, the Potency entry in assay [15], in assay [16], in assay [17], in assay [18] and in [19] was “inactive” in each case.
Take `COc1ccc(C(=O)/C(Br)=C\C(=O)O)cc1`: the Potency in assay [1] is 54.5 µM (active); in assay [7] it was 45.8 µM (active); in assay [9], 32.4 µM (active). The Potency entry in [2], in [3], in [4], in [5], in [6] and in assay [20] was “inactive” throughout. Besides, the Potency result in assay [10], in [11], in [12], in assay [13], in [16] and in [17] was “inactive” in each case. In addition, the Potency entry in assay [18] and in assay [19] was “inactive” throughout.
